According to PubChem BioAssay (NCI):
This is part of a sample that, as a whole, favours compounds with a hit. Of some 79,000 tested, about 15% had one in any assay. Activity calls are given as the source filed them. No stated cut-off is given here; in the data, active means growth inhibition above about 70%; inactive means the rest.

Columns and labels:
[1] = NCI Yeast Anticancer Drug Screen. Data for the rad52 strain (AID 147);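 further: 0% = growth of vehicle-treated control cultures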; details: S. cerevisiae rad52 mutant growth inhibition, active compounds read high
How it was run: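 Yeast strain carrying a DNA damage repair alteration was exposed to test compounds. Growth inhibition was measured relative to vehicle-treated controls.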

[2] = NCI Yeast Anticancer Drug Screen. Data for the wt1 strain (AID 149);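 further: 0% = growth of vehicle-treated wt1 cultures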; details: S. cerevisiae wt1 strain (SPY 50644) growth inhibition, active compounds read high
How it was run: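 Using yeast strain wt1, compound-induced growth inhibition was determined against vehicle-treated cultures.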

[3] = NCI Yeast Anticancer Drug Screen. Data for the rad50EPP+ strain (AID 151);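 further: 0% = growth of vehicle-treated control cultures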; details: S. cerevisiae rad50 mutant strain, active compounds read high
How it was run: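 Yeast strain carrying rad50 alteration (rad50EPP+) exposed to compounds; growth inhibition measured relative to vehicle-treated controls.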

[4] = NCI Yeast Anticancer Drug Screen. Data for the mgt1 strain (AID 153); details: S. cerevisiae mgt1 mutant growth inhibition, active compounds read high
How it was run: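 Yeast mgt1 strain (DNA repair/cell-cycle alteration panel) exposed to compounds; growth inhibition measured relative to vehicle-treated controls.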

[5] = NCI Yeast Anticancer Drug Screen. Data for the rad50 strain (AID 155);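 further: 0% = growth of vehicle-only cultures of the same strain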; details: S. cerevisiae rad50 strain growth inhibition, active compounds read high
How it was run: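 Relative growth inhibition (compound vs vehicle) was measured in yeast with a defined repair-gene alteration.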

[6] = NCI Yeast Anticancer Drug Screen. Data for the mec2-1 strain (AID 157); details: S. cerevisiae mec2-1 strain, active compounds read high
How it was run: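 mec2-1 yeast strain, carrying an alteration in DNA damage repair or cell cycle control, was exposed to compounds; growth inhibition was measured relative to vehicle-treated controls.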

[7] = NCI Yeast Anticancer Drug Screen. Data for the rad14 strain (AID 159);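 further: 0% = growth of vehicle-treated control cultures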; details: S. cerevisiae rad14 strain growth inhibition, active compounds read high
How it was run: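 Screen for anticancer potential: a yeast strain altered in DNA damage repair is grown with compound, and reduced growth is quantified against vehicle controls.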

[8] = NCI Yeast Anticancer Drug Screen. Data for the sgs1 mgt1 strain (AID 161);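 further: 0% = growth of cultures given vehicle only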; details: S. cerevisiae sgs1 mgt1 strain, active compounds read high
How it was run: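 Yeast cells carrying a defined DNA-repair defect were exposed to test compounds. Growth inhibition was measured relative to vehicle-treated controls.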

[9] = NCI Yeast Anticancer Drug Screen. Data for the CLN2oe strain (AID 163);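 further: 0% = growth of vehicle-only control cultures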; details: S. cerevisiae CLN2oe strain, active compounds read high
How it was run: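 Yeast cells carrying a defined cell-cycle control alteration were exposed to test compounds. Growth inhibition was scored against vehicle-treated control cultures.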

[10] = NCI Yeast Anticancer Drug Screen. Data for the cln2 rad14 strain (AID 165);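 further: 0% = growth equal to vehicle treated cultures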; details: S. cerevisiae cln2 rad14 strain, active compounds read high
How it was run: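 Yeast carrying cln2 and rad14 alterations (cell cycle control and DNA damage repair) were exposed to compounds. Growth inhibition was measured against vehicle-treated controls.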

[11] = NCI Yeast Anticancer Drug Screen. Data for the bub3 strain (AID 167); details: S. cerevisiae bub3 mutant strain, active compounds read high
How it was run: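 Screening used yeast with an engineered genetic alteration affecting cell cycle control. Compound-exposed cultures were compared with vehicle cultures, and reduced growth was taken as inhibition.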

[12] = NCI Yeast Anticancer Drug Screen. Data for the wt2 strain (AID 169);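 further: 0% = growth of vehicle-treated yeast cultures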; details: S. cerevisiae wt2 strain growth inhibition, active compounds read high
How it was run: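 Yeast cells were exposed to test compounds, and growth inhibition was measured relative to vehicle-treated controls.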

[13] = NCI Yeast Anticancer Drug Screen. Data for the mlh1 strain (AID 171);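 further: 0% = growth of vehicle-treated control cultures of the same strain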; details: S. cerevisiae mlh1 strain growth inhibition, active compounds read high
How it was run: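 Yeast carrying a defined genetic alteration in DNA damage repair or cell cycle control were exposed to test compounds. Growth inhibition was measured relative to vehicle-treated controls.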

[14] = NCI Yeast Anticancer Drug Screen. Data for the sgs1 strain (AID 173);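 further: 0% = growth of vehicle-only control cultures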; details: S. cerevisiae sgs1 mutant, active compounds read high
How it was run: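 Yeast mutant strains carrying defined defects in DNA damage repair or cell cycle control were exposed to test compounds. Growth inhibition was scored against vehicle-treated controls.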

[15] = NCI Yeast Anticancer Drug Screen. Data for the mlh1 rad18 strain (AID 175); details: S. cerevisiae mlh1 rad18 strain growth inhibition, active compounds read high
How it was run: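 Growth inhibition of the yeast strain was measured after compound exposure and expressed relative to vehicle-treated controls. The strain carries defined defects in DNA damage repair.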

[16] = NCI Yeast Anticancer Drug Screen. Data for the rad18 strain (AID 177); details: S. cerevisiae rad18 mutant growth inhibition, active compounds read high
How it was run: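 Yeast carrying a defined DNA damage repair alteration were exposed to compounds. Growth inhibition was expressed relative to vehicle-treated controls.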

[17] = at 5.0 µM (retest, dose inferred, filed as 0.5)
[18] = at 50.0 µM (retest, dose inferred, filed as 5.0)

Measured: growth inhibition

O=P(Oc1ccc(Cl)cc1)(Oc1ccc(Cl)cc1)N1CC1
active: [5]; at 100.0 µM 79% | [7]; at 100.0 µM 90% | [14]; at 100.0 µM 92% | [15]; [18] 83%
inactive: [1]; at 1.2 µM -1% | [1]; at 3.7 µM 1% | [1]; at 11.0 µM 0% | [1]; at 33.0 µM 8% | [1]; at 100.0 µM 53% | [2]; at 1.2 µM -2% | [2]; at 3.7 µM -6% | [2]; at 11.0 µM -4% | [2]; at 33.0 µM -2% | [2]; at 100.0 µM 2% | [3]; at 1.2 µM -3% | [3]; at 3.7 µM -1% | [3]; at 11.0 µM 4% | [3]; at 33.0 µM 6% | [3]; at 100.0 µM -4% | [4]; at 1.2 µM -6% | [4]; at 3.7 µM -3% | [4]; at 11.0 µM -5% | [4]; at 33.0 µM -4% | [4]; at 100.0 µM 49% | [5]; at 1.2 µM 2% | [5]; at 3.7 µM 1% | [5]; [17] -9% | [5]; at 11.0 µM 2% | [5]; at 33.0 µM 8% | [5]; [18] 43% | [5]; at 50.0 µM 4.75% | [6]; at 1.2 µM -3% | [6]; at 3.7 µM -1% | [6]; [17] 4% | [6]; at 11.0 µM -2% | [6]; at 33.0 µM -1% | [6]; [18] 6% | [6]; at 50.0 µM 14.3% | [6]; at 100.0 µM 28% | [7]; at 1.2 µM 0% | [7]; at 3.7 µM 1% | [7]; at 11.0 µM 5% | [7]; at 33.0 µM 19% | [8]; [17] -10% | [8]; [18] 35% | [8]; at 50.0 µM 18.9% | [9]; at 1.2 µM -4% | [9]; at 3.7 µM -5% | [9]; at 11.0 µM 6% | [9]; at 33.0 µM 14% | [9]; at 100.0 µM 48% | [10]; [17] -17% | [10]; [18] 48% | [10]; at 50.0 µM 9.3% | [11]; at 1.2 µM -4% | [11]; at 3.7 µM -2% | [11]; [17] -23% | [11]; at 11.0 µM -5% | [11]; at 33.0 µM 2% | [11]; [18] 27% | [11]; at 50.0 µM 34.4% | [11]; at 100.0 µM 32% | [12]; at 1.2 µM -11% | [12]; at 3.7 µM -13% | [12]; at 11.0 µM -14% | [12]; at 33.0 µM -8% | [12]; at 100.0 µM 46% | [13]; at 1.2 µM -3% | [13]; at 3.7 µM -3% | [13]; at 11.0 µM -4% | [13]; at 33.0 µM 2% | [13]; at 100.0 µM 59% | [14]; at 1.2 µM -1% | [14]; at 3.7 µM -23% | [14]; at 11.0 µM 2% | [14]; at 33.0 µM 13% | [15]; [17] -8% | [15]; at 50.0 µM 32.1% | [16]; at 1.2 µM -5% | [16]; at 3.7 µM -1% | [16]; at 11.0 µM 0% | [16]; at 33.0 µM 3% | [16]; at 100.0 µM 47%

O=[N+]([O-])O.[NH-]C1CCCCC1[NH-].[NH-]C1CCCCC1[NH-].[NH-]C1CCCCC1[NH-].[OH-].[OH-].[OH-].[Pt+4].[Pt+4].[Pt+4] (stereo unspecified)
active: [15]; [18] 71% | [16]; at 100.0 µM 82%
inactive: [1]; at 1.2 µM -29% | [1]; at 3.7 µM -36% | [1]; at 11.0 µM -51% | [1]; at 33.0 µM -26% | [1]; at 100.0 µM -25% | [2]; at 1.2 µM -15% | [2]; at 3.7 µM -12% | [2]; at 11.0 µM -14% | [2]; at 33.0 µM -14% | [2]; at 100.0 µM -3% | [3]; at 1.2 µM -28% | [3]; at 3.7 µM -26% | [3]; at 11.0 µM -19% | [3]; at 33.0 µM -28% | [3]; at 100.0 µM -31% | [4]; at 1.2 µM -14% | [4]; at 3.7 µM -15% | [4]; at 11.0 µM -19% | [4]; at 33.0 µM -12% | [4]; at 100.0 µM -7% | [5]; at 1.2 µM -6% | [5]; at 3.7 µM -14% | [5]; [17] 17% | [5]; at 11.0 µM -14% | [5]; at 33.0 µM -2% | [5]; [18] 20% | [5]; at 50.0 µM 50.8% | [5]; at 100.0 µM -11% | [6]; at 1.2 µM 12% | [6]; at 3.7 µM -6% | [6]; [17] 16% | [6]; at 11.0 µM 0% | [6]; at 33.0 µM 4% | [6]; [18] 14% | [6]; at 50.0 µM -15.5% | [6]; at 100.0 µM 63% | [7]; at 1.2 µM -5% | [7]; at 3.7 µM -16% | [7]; at 11.0 µM -33% | [7]; at 33.0 µM -5% | [7]; at 100.0 µM -10% | [8]; [17] 27% | [8]; [18] 45% | [8]; at 50.0 µM -22.4% | [9]; at 1.2 µM -8% | [9]; at 3.7 µM -17% | [9]; at 11.0 µM -17% | [9]; at 33.0 µM -23% | [9]; at 100.0 µM -13% | [10]; [17] 12% | [10]; [18] 21% | [10]; at 50.0 µM -7.35% | [11]; at 1.2 µM -4% | [11]; at 3.7 µM -9% | [11]; [17] 20% | [11]; at 11.0 µM -14% | [11]; at 33.0 µM -14% | [11]; [18] 25% | [11]; at 50.0 µM -32% | [11]; at 100.0 µM -9% | [12]; at 1.2 µM -46% | [12]; at 3.7 µM -58% | [12]; at 11.0 µM -55% | [12]; at 33.0 µM -51% | [12]; at 100.0 µM -36% | [13]; at 1.2 µM 2% | [13]; at 3.7 µM -10% | [13]; at 11.0 µM -6% | [13]; at 33.0 µM -13% | [13]; at 100.0 µM 12% | [14]; at 1.2 µM -22% | [14]; at 3.7 µM -30% | [14]; at 11.0 µM -19% | [14]; at 33.0 µM 6% | [14]; at 100.0 µM 8% | [15]; [17] 40% | [15]; at 50.0 µM 28.6% | [16]; at 1.2 µM -21% | [16]; at 3.7 µM 2% | [16]; at 11.0 µM 18% | [16]; at 33.0 µM 54%

Cc1cccc(NC(=O)CBr)c1
inactive: [1]; at 1.2 µM 3% | [1]; at 3.7 µM 41% | [2]; at 1.2 µM 1% | [2]; at 3.7 µM 24% | [3]; at 1.2 µM -10% | [3]; at 3.7 µM -3% | [3]; at 11.0 µM 26% | [4]; at 1.2 µM -2% | [4]; at 3.7 µM 22% | [5]; at 1.2 µM 6% | [5]; [17] 21% | [6]; at 1.2 µM 7% | [6]; at 3.7 µM 44%
active: [1]; at 11.0 µM 97% | [1]; at 33.0 µM 98% | [1]; at 100.0 µM 99% | [2]; at 11.0 µM 98% | [2]; at 33.0 µM 99% | [2]; at 100.0 µM 98% | [3]; at 33.0 µM 96% | [3]; at 100.0 µM 99% | [4]; at 11.0 µM 99% | [4]; at 33.0 µM 99% | [4]; at 100.0 µM 99% | [5]; at 3.7 µM 73% | [5]; at 11.0 µM 97% | [5]; at 33.0 µM 99% | [5]; [18] 99% | [5]; at 50.0 µM 99.2% | [5]; at 100.0 µM 99%
